# In ChEMBL document CHEMBL4808148, “HDAC6 screening dataset using tau-based substrate in an enzymatic assay yields selective inhibitors and activators” (2021):
# About 390 (7%) of roughly 5,600 compounds showed an effect of 50% or more. Shown is part of a subset that was picked to be rich in strong results. Residues, ends and D or L forms follow the SMILES beside them.
# How the values were obtained:
# [1] = target: T1, Protein deacetylase HDAC6 (Homo sapiens) (UniProt Q9UBN7); conditions: at 10 µM
# T1 sequence (whole entry): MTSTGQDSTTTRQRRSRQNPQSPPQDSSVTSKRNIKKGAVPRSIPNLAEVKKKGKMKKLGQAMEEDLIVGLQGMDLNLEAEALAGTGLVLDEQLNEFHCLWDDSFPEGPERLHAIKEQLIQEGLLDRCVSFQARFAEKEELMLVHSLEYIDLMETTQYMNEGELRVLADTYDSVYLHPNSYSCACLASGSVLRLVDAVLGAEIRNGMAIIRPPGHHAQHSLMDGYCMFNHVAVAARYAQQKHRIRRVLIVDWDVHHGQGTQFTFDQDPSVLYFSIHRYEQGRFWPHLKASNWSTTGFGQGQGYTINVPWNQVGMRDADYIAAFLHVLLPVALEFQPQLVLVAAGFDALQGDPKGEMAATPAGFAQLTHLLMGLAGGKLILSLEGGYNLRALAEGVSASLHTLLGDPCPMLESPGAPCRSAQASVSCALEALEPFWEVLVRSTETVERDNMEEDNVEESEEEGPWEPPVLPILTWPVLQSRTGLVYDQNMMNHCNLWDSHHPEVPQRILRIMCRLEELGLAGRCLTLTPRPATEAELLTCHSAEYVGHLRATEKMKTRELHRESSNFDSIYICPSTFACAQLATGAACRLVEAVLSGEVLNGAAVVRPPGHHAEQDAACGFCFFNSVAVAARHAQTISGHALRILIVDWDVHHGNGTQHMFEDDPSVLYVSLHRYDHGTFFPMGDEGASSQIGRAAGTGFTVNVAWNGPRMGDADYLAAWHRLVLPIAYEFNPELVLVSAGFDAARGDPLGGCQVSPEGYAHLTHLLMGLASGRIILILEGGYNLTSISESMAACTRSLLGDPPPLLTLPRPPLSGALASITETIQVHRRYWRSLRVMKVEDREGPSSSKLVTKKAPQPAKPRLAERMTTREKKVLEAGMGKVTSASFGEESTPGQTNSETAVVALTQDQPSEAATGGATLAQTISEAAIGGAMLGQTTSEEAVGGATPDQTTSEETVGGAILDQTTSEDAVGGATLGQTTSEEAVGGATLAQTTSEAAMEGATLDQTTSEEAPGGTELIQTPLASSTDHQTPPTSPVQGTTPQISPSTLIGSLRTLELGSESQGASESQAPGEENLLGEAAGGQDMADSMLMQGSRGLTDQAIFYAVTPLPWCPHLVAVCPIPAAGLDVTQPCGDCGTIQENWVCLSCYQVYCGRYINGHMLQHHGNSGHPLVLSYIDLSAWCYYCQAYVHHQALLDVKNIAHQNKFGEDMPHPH
# [2] = target: Protein deacetylase HDAC6 (Homo sapiens) (UniProt Q9UBN7); conditions: at 10 µM; remark: listed apart in the source
Molecule,inhibition [1],inhibition [2]
CN(C)CCOc1cc(-c2cn[nH]c2)ccc1NC(=O)C1COc2ccccc2O1 (centres undefined),55.4%,–
CC(C)NC(=O)c1ccc(C#Cc2ccncc2)cn1,-5.33%,–
O=C(O)c1cc([N+](=O)[O-])ccc1NCCCc1ccccc1,109%,–
C[C@H](NC[C@H](O)CP(=O)(O)Cc1ccccc1)c1ccc(Cl)c(Cl)c1,-2.08%,–
N#C/C(=C\c1ccc(O)c(O)c1)C(=O)NCc1ccccc1,53%,–
CC(=O)c1cc2c(o1)C(=O)c1ccccc1C2=O,25.7%,–
C/C=C\C1=C(C(=O)O)N2C(=O)C(NC(=O)C(N)c3ccc(O)cc3)C2SC1 (centres undefined),-7.76%,–
Cc1ccsc1/C=C/C1=NCCCN1C,1.45%,–
NC(C(=O)O)c1ccc(C(=O)O)c(O)c1 (racemic),-7.25%,–
CCS(=O)(=O)CCn1c([N+](=O)[O-])cnc1C,-4.7%,–
CN(C)CCCN1c2ccccc2Sc2ccc(C(F)(F)F)cc21,89.2%,–
COc1ccccc1Oc1c(NS(=O)(=O)c2ccc(C(C)(C)C)cc2)nc(-c2ncccn2)nc1OCCO,22.5%,–
COc1ncc2cc(C(=O)Nc3cc(C(=O)NCc4cccc(Cl)c4)ccc3Cl)c(=O)[nH]c2n1,4.52%,–
"Sodium stibogluconate, CHEMBL2079699",–,0.83%
CCNCCCNCCCCNCCCNCC,4.88%,–
CN[C@@H]1CCc2[nH]c3ccc(C(N)=O)cc3c2C1,9.03%,–
O=C(O)c1cc(=O)c2ccccc2o1,-1.55%,–
CN1CCN(C2=Cc3ccccc3Oc3ccc(Cl)cc32)CC1,2.47%,–
CN1CCN(CCCCN2C(=O)CN(/N=C/c3ccc(-c4ccc(Cl)cc4)o3)C2=O)CC1,-7.57%,–
CCOc1ccc2nc(S(N)(=O)=O)sc2c1,25.8%,–
O=C(NCCCCCCNC(=O)ON=C1CCCCC1)ON=C1CCCCC1,40.7%,–
COc1ccc(S(=O)(=O)Nc2cccnc2Nc2ccc(O)cc2)cc1,34.3%,–

Molecule,inhibition [1],inhibition [2]
CC(=O)NC[C@H]1CN(c2ccc(-c3ccc(CNCc4cnn[nH]4)cc3)c(F)c2)C(=O)O1,35.9%,–
Cn1ccc2cc(NC(=O)Nc3cccnc3)ccc21,88.1%,–
COc1ccc(Cl)cc1NC(=O)Nc1cc(C)nc2ccccc12,16.6%,–
NC(=O)N/N=C/c1ccc([N+](=O)[O-])o1,-5.79%,–
Nc1ncnc2nc(-c3ccc(N4CCOCC4)nc3)cc(-c3cccc(Br)c3)c12,19.8%,–
COc1ccc(N(C)c2nc(C)nc3ccccc23)cc1,-1.78%,–
O=C(O)COCCN1CCN(C(c2ccccc2)c2ccc(Cl)cc2)CC1 (centres undefined),-6.57%,–
O=C(c1ccccc1)c1ccc2n1CCC2C(=O)O (centres undefined),66.7%,–
O=C(/C=C/c1ccccc1)NCCO,81.5%,–
Cc1ccc(C(=O)Cn2c3c(sc2=N)CCCC3)cc1,102%,–
CC(C)COc1ccc(CNC(=O)N(Cc2ccc(F)cc2)C2CCN(C)CC2)cc1,-8.99%,–
CC(=O)C(=Cc1cc(O)c(O)c([N+](=O)[O-])c1)C(C)=O,13.4%,–
N#Cc1cc2c(OCC(O)CN3CCN(C(c4ccccc4)c4ccccc4)CC3)cccc2[nH]1 (racemic),3.02%,–
NCC(=O)N[C@@H](CCC(N)=O)C(=O)O (H-Gly-Gln-OH),29.1%,–
O=C(O)c1cc(C(=O)O)c(C(=O)N(Cc2cccc(Oc3ccccc3)c2)[C@H]2CCCc3ccccc32)cc1C(=O)O,7.63%,–
COc1ccc(S(=O)(=O)Nc2c(C)cc(C)cc2C)cc1,-8.52%,–
Cc1cc(-c2ccc(CC(=O)Nc3ccc(-c4cccnc4)cc3)cc2)ccn1,37.6%,–
Cc1cc(NCCO)nc(-c2ccc(Br)cc2)n1,85.2%,–
N#Cc1ccc(N(Cc2ccc(Br)cc2)n2cnnc2)cc1,7.87%,–
COc1ccccc1C(=O)Nc1cc2c(cc1N1CCCC1)n(C)c(=O)n2C,46.1%,–
O=C1c2c(O)cc(O)cc2O[C@H](c2ccc(O)c(O)c2)[C@H]1O,10.8%,–
COc1cc2ncc(-c3ccccc3)nc2cc1OC,97.8%,–
